The campaign covered roughly 16,000 compounds. About 4,000 (25%) were called active. Not shown: some 26% with an inconclusive outcome. Calls follow the shape of the dose curve; as a rule, active = well fitted curve in the direction sought with a large enough effect; inconclusive = small, poorly fitted or top-dose-only effect, or effect the other way; inactive = no such curve, though single readings can be large or run the other way. Only a sample is shown.
% is scaled to controls: 0 for no effect and ±100 for the full control effect.

The experiment deals with Cytochrome P450 2C9 (Homo sapiens) (UniProt P11712). The experiment is described as follows: Cytochrome panel assay with activity outcomes. The conditions noted are these: recombinant CYP, pro-luciferin dealkylation, luminescence, p450-cyp2c9; series mostly up to 57.1 µM; activity, negative = inhibition: at the top concentration.
Cytochrome P450 2C9 (Homo sapiens), sequence (P11712 whole entry, looked up): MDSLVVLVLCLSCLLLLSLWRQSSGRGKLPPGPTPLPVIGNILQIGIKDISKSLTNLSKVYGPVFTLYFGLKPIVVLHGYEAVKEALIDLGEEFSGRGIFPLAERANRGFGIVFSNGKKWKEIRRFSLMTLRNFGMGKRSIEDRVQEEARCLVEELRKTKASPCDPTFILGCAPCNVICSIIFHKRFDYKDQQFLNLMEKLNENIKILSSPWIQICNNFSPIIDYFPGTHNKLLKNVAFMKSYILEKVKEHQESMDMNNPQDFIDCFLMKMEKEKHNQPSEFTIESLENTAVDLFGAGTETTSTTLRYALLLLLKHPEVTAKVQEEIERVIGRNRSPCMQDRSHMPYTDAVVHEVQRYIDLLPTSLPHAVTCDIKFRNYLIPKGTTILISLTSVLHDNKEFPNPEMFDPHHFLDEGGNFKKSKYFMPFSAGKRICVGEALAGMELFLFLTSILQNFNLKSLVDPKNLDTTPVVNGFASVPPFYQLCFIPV
In the case of `C=CCn1c(-c2cccn(Cc3ccccc3)c2=O)n[nH]c1=S`, the “activity, negative = inhibition” value was -28.8% (inactive).
With `CCOc1ccc(Cl)cc1CNCCNCCO`, the “activity, negative = inhibition” value is -13.4% (inactive).
On to `CCC(=O)Nc1ccccc1C(=O)OCC(=O)c1cccc2ccccc12`, for which the AC50 was 2240 nM (active).
`O=C(O)Cn1ccnc1[N+](=O)[O-]`: the activity, negative = inhibition was 9.22% [at 11.4 µM] (inactive).
Turning to `COc1ccc(NC(=O)N2CCCC3(CCN(C(=O)c4cc(C(F)(F)F)cc(C(F)(F)F)c4)CC3)C2)cc1`, the “activity, negative = inhibition” value is 6.55% (inactive).
The same measure, in the same setting: as for `O=C(CCCc1ccccn1)c1ccccc1`, the figure is -17.1% [at 11.4 µM] (inactive).
As to `CSCC[C@H](NC(=O)CC(C)(C)C)c1nc2ccccc2[nH]1`, the concentration at half-maximal activity (AC50) is 14100 nM (active).
Consider `CC(=O)OC[C@H]1O[C@@H](O/N=C(\C)CCC(=O)OC[C@@H]2O[C@H](C#Cc3ccccc3)C=C[C@@H]2Oc2ccc(C)cc2)[C@H](OC(C)=O)[C@@H](OC(C)=O)[C@H]1OC(C)=O`, for which the activity, negative = inhibition was -6.45% [at 11.4 µM] (inactive).
As to `c1csc(CNc2ncncc2-c2ccc3c(c2)OCO3)c1`, the concentration at half-maximal activity (AC50) is 316 nM (active).
As for `Cc1c(NC(=O)C(Sc2ccccc2)c2ccccc2)cccc1[N+](=O)[O-]` (centres undefined), the half-maximal activity concentration (AC50) was 251 nM (active).
As for `CSCC[C@H](NC(=O)c1nn(C)c(=O)c2ccccc12)c1nc2ccccc2[nH]1`, the AC50 is 2000 nM (active).
Regarding `COc1cccc(-c2cncnc2NCCc2cnc[nH]2)c1`, the AC50 is 251 nM (active).
With `CC1CCN(c2cc(N3CCC(C)CC3)c([N+](=O)[O-])cc2/C=C(\C#N)c2nn(-c3ccccc3)c(N)c2C#N)CC1`, the AC50 is 224 nM (active).
Turning to `O=C(OCc1ccc(Cl)cc1)c1ccccc1C(=O)c1ccccc1`, the AC50 is 4470 nM (active).
For the compound `COC(=O)c1[nH]c(C)c(/C(O)=C2\C(=O)C(=O)N(CCN(C)C)C2c2cccs2)c1C` (centres undefined), the “activity, negative = inhibition” value was 20% (inactive).
For `COc1cc(OC)c(C2C(C(=O)O)c3ccccc3C(=O)N2C)cc1OC` (centres undefined), the “activity, negative = inhibition” value is -22.7% (inactive).
On to `CCOc1c2ccc(C(=O)NCc3ccc(OC(F)(F)F)cc3)cc2nn1C`, for which the AC50 was 15800 nM (active).
As to `C[N+](C)(C)CCCSc1nc2ccccc2[nH]1`, the activity, negative = inhibition is 3.61% [at 11.4 µM] (inactive).
Regarding `Cc1c(Cl)c(S(N)(=O)=O)cc(S(N)(=O)=O)c1NC(=O)c1ccc(Cl)cc1`, the activity, negative = inhibition was -6.54% [at 11.4 µM] (inactive).
Same read-out and setting: under `CCOC(=O)N/N=C1/C[C@@H](O)[C@@H](O)[C@@H]2[C@@H]3C(=O)N(Cc4ccccc4)C(=O)[C@H]3CC[C@H]12` stands -12.9% [at 11.4 µM] (inactive).
As for `CN(C)C(N)=NCCC[C@H](N)C(=O)O`, the “activity, negative = inhibition” value was -9.88% (inactive).
In the case of `CN(C)CC(C)(C)CN1c2ccccc2Sc2ccccc21`, the activity, negative = inhibition was -2.35% [at 11.4 µM] (inactive).
With `O=C(NNS(=O)(=O)c1ccc(Cl)cc1)C1CCN(Cc2ccccc2)CC1`, the “activity, negative = inhibition” value is -17.3% (inactive).
Regarding `CCOC(=O)c1cc(-c2ccc(Cl)cc2)nc2c1c(C)nn2CCC#N`, the AC50 was 10000 nM (active).
Take `CCCC(=O)N1CCN(c2ccc(NC(=O)c3ccc(OCC)c([N+](=O)[O-])c3)cc2)CC1`: the “activity, negative = inhibition” value was -21.6% (inactive).
On the same count and under the same terms, under `N#Cc1cccc(-c2nccc(NCc3cccnc3)n2)c1` stands -11.5% [at 2.29 µM] (inactive).
With `COCCNc1cc(-c2c(C)noc2C)ncn1`, the activity, negative = inhibition is 6.99% [at 2.29 µM] (inactive).
Turning to `OC(Cc1nc2ccccc2[nH]1)c1ccccc1Cl` (centres undefined), the AC50 is 14100 nM (active).
Consider `Cc1ccccc1-c1cc(NCc2cccnc2)ncn1`, for which the activity, negative = inhibition is -13% [at 2.29 µM] (inactive).
For the compound `CS(=O)(=O)Nc1cccc(-c2cncnc2NCc2ccccc2)c1`, the concentration at half-maximal activity (AC50) is 398 nM (active).
As to `COc1cccc(-c2cncnc2NCc2cccs2)c1`, the concentration at half-maximal activity (AC50) is 398 nM (active).
Take `COc1ccccc1CNc1ccnc(-c2ccccc2Cl)n1`: the activity, negative = inhibition is -21.6% [at 2.29 µM] (inactive).
Turning to `CCC(=O)Nc1ccccc1C(=O)OCC(=O)c1ccccc1`, the AC50 was 631 nM (active).
For `O=C(c1csnn1)N1CCC2(CC1)CCN(c1ccccc1)CC2`, the “activity, negative = inhibition” value was 15.3% (inactive).
Still for that read-out and setting: under `COc1ccc(NC(=O)COC(=O)Cn2c(C)nc3ccccc32)cc1OC` stands -22.4% (inactive); under `COC(=O)[C@@H]1C[C@H]1[C@@H](NC(=O)c1cc(C)nn1C)c1ccccc1`, -53.8% (inactive).
In the case of `Cc1ccccc1N1C(=O)c2cc(S(N)(=O)=O)c(Cl)cc2N[C@H]1C`, the activity, negative = inhibition was -17.8% [at 25.6 µM] (inactive).
For `CC(=O)OC[C@H]1O[C@@H](O/N=C(\C)CCN2CCCCc3nc(C)c(C)cc32)[C@H](OC(C)=O)[C@@H](OC(C)=O)[C@H]1OC(C)=O`, the activity, negative = inhibition is 23.5% [at 11.4 µM] (inactive).
Regarding `O=C(O)C[C@H](S)C(=O)O`, the activity, negative = inhibition is 10.9% [at 11.4 µM] (inactive).
Consider `N#C/C(=C\c1cc([N+](=O)[O-])c(N2CCCCC2)cc1N1CCCCC1)c1nn(-c2ccccc2)c(N)c1C#N`, for which the concentration at half-maximal activity (AC50) is 316 nM (active).
In the case of `CC[C@@H]1CN2CCc3cc(OC)c(OC)cc3[C@H]2C[C@@H]1C[C@@H]1NCCc2cc(OC)c(OC)cc21`, the “activity, negative = inhibition” value was 8.9% (inactive).
Same read-out and setting: under `CSc1c(-c2ccccc2)nc2ccccc2c1C(=O)O` stands -28.5% (inactive).
For `CS(=O)(=O)Nc1cccc(-c2cncnc2NCc2cccs2)c1`, the half-maximal activity concentration (AC50) was 126 nM (active).
As for `O=C(CN1CCN(S(=O)(=O)c2ccc(F)cc2)CC1)Nc1ccc(Cl)c(C(F)(F)F)c1`, the “activity, negative = inhibition” value is -23.9% (inactive).

(Values after PubChem BioAssay AID1851 (National Center for Advancing Translational Sciences (NCATS), 2009).)
